From the supplement of paper PMC10849652
Targets with a hit are over-represented here; the source holds about 7,900 in all. About 0.6% of all pairs of compound and target were hits.

Columns and labels:
Assay in all cases: log2 fold change, soluble protein after heating vs DMSO (PISA); higher = thermal stabilisation; K562 cells, 10 uM, 30 min; active = over 0.2 and 3.5 SD of the protein, either way, in both replicates (recomputed)
erlotinib = compound: C#Cc1cccc(Nc2ncnc3cc(OCCOC)c(OCCOC)cc23)c1 [erlotinib]
In short: (§1)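 K562 cells at 2×10^6 cells/mL were exposed to 10 μM compound for 30 min, then aliquots were heated for 3 min across 48°C-58°C, pooled, and extracted in PBS containing 0.5% NP-40 at 4°C. The supernatant after 21,000xg for 90 min was taken as soluble protein and measured by TMTpro 16plex LC-MS/MS with channel sums equalised. Thermal stability is reported relative to control samples, with values from duplicates. Fold changes are given on a log2 scale.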

[1] = compound: C/C(=N\NC(=O)C1=CC(=CC=C1)S(=O)(=O)N2CCOCC2)/C3=C(C=CC(=C3)Cl)O
In short: as §1

[2] = compound: C1=CC(=C(C=C1Cl)C2=NC3=NC=CN=C3C(=N2)NC4=CC=NC=C4)F
In short: as §1

[3] = compound: C1=CC(=CC=C1C2=NC3=C(N2)C=C(C=C3)C(=O)N)OC4=CC=C(C=C4)Cl
In short: as §1

[4] = compound: C1=CC2=C(C=CC(=C2)/C=C\3/C(=O)NC(=NCC4=CC=CS4)S3)N=C1
In short: as §1

[5] = compound: C1=CC2=NC=CN=C2C=C1/C=C/3\C(=O)NC(=O)S3
In short: as §1

[6] = compound: C1=CC=C(C=C1)C2=NC(=C(N2)C3=CC=NC=C3)C4=CC(=C(C=C4)Cl)O
In short: as §1

[7] = compound: C1=CC=C2C(=C1)C3=NNC4=CC=CC(=C43)C2=O
In short: as §1

[8] = compound: C1CCN(C1)C(=O)NC2=CC=CC(=C2)NC3=NC=C(C(=N3)NCCC4=CN=CN4)Br
In short: as §1

[9] = compound: C1CN(CCC1(CC2=CC=C(C=C2)Cl)N)C3=NC=NC4=C3C=CN4
In short: as §1

IRAK-1-4 Inhibitor I = compound: C1COCCN1CCN2C3=CC=CC=C3N=C2NC(=O)C4=CC(=CC=C4)[N+](=O)[O-] [IRAK-1-4 Inhibitor I]
In short: as §1

ibrutinib = compound: C=CC(=O)N1CCC[C@@H](n2nc(-c3ccc(Oc4ccccc4)cc3)c3c(N)ncnc32)C1 [ibrutinib]
In short: as §1

[10] = compound: CC(=O)c1cnc2ccc(-c3cc(Cl)c(O)c(Cl)c3)nc2c1N[C@H]1CC[C@H](CN(C)C)CC1
In short: as §1

ralimetinib = compound: CC(C)(C)Cn1c(N)nc2ccc(-c3[nH]c(C(C)(C)C)nc3-c3ccc(F)cc3)nc21 [ralimetinib]
In short: as §1

[11] = compound: CC(C)(O)CC(=O)NCCn1ccc2ncnc(Nc3ccc(Oc4cccc(C(F)(F)F)c4)c(Cl)c3)c21
In short: as §1

[12] = compound: CC(C)C1=C2N=C(C=C(N2N=C1)NCC3=CC=CC=C3)NCCCCCCN
In short: as §1

[13] = compound: CC(C)C[C@@H](C=O)NC(=O)[C@H](CC(C)C)NC(=O)[C@H](CC(C)C)NC(=O)OCc1ccccc1
In short: as §1

pinometostat = compound: CC(C)N(C[C@H]1O[C@@H](n2cnc3c(N)ncnc32)[C@H](O)[C@@H]1O)[C@H]1C[C@@H](CCc2nc3cc(C(C)(C)C)ccc3[nH]2)C1 [pinometostat]
In short: as §1

[14] = compound: CC1=C(C(CC(=O)N1)C2=CC=C(C=C2)C(F)(F)F)C(=O)NC3=C(C=C4C(=C3)C=NN4)F
In short: as §1

[15] = compound: CC1=C(C2=C(C=C1)C(=O)C3=CC=CC=C3N2CCCN)C
In short: as §1

Measured: log2 fold change

CNDP2 (UniProt Q96KP4)
Sequence of UniProt Q96KP4 (Q96KP4 whole entry, looked up): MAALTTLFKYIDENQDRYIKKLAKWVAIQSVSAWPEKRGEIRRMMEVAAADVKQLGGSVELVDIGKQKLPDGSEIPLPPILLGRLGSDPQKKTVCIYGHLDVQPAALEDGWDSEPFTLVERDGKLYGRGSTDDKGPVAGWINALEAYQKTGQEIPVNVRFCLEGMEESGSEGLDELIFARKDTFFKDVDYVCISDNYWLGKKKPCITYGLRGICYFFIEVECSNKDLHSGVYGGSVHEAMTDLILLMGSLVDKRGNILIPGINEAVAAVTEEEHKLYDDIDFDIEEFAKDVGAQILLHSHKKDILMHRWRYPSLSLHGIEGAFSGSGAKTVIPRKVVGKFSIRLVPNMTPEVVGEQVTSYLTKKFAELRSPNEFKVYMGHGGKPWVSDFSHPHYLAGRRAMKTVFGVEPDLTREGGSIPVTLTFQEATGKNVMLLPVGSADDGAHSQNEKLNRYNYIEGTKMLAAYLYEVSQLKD
inactive: erlotinib 0.035 | [1] -0.099 | [2] 0.058 | [3] 0.022 | [4] 0.091 | [5] -0.024 | [6] 0.064 | [7] 0.058 | [8] 0.023 | [9] 0.072 | IRAK-1-4 Inhibitor I 0.098 | ibrutinib 0.002 | [10] -0.01 | ralimetinib 0.07 | [11] -0.005 | [12] -0.011 | [13] -0.029 | pinometostat -0.035 | [14] -0.011 | [15] 0.042

CSNK2A2 (UniProt P19784)
Sequence of UniProt P19784 (P19784 whole entry, looked up): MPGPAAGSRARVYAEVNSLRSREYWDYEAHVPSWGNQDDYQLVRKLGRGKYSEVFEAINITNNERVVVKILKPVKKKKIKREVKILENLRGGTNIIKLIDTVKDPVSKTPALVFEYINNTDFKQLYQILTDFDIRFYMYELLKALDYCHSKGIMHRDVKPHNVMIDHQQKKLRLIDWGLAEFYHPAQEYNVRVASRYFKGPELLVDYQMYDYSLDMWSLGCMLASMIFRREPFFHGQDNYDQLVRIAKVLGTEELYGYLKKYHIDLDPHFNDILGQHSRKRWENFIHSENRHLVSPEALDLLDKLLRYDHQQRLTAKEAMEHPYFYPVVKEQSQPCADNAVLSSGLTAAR
active: [4] 0.22 | [5] 0.591 | [10] 0.585 | [15] 0.235
inactive: erlotinib -0.053 | [1] -0.08 | [2] 0.046 | [3] -0.006 | [6] -0.038 | [7] 0.185 | [8] 0.034 | [9] -0.047 | IRAK-1-4 Inhibitor I 0.033 | ibrutinib 0.006 | ralimetinib 0.001 | [11] -0.065 | [12] 0.026 | [13] -0.029 | pinometostat 0.149 | [14] 0.009

CCDC59 (UniProt Q9P031)
inactive: erlotinib -0.118 | [1] -0.127 | [2] -0.192 | [3] 0.071 | [4] -0.136 | [5] -0.014 | [6] -0.091 | [7] 0.069 | [8] 0.054 | [9] -0.027 | IRAK-1-4 Inhibitor I -0.083 | ibrutinib -0.051 | [10] 0.224 | ralimetinib 0.28 | [11] -0.073 | [12] 0.093 | [13] 0.197 | pinometostat 0.233 | [14] 0.036 | [15] -0.468

C19orf53 (UniProt Q9UNZ5)
inactive: erlotinib -0.161 | [1] -0.216 | [2] -0.52 | [3] 0.079 | [4] -0.129 | [5] -0.011 | [6] -0.024 | [7] -0.028 | [8] 0.053 | [9] -0.176 | IRAK-1-4 Inhibitor I -0.136 | ibrutinib 0.031 | [10] 0.12 | ralimetinib 0.201 | [11] 0.043 | [12] 0.013 | [13] 0.126 | pinometostat 0.32 | [14] 0.079 | [15] -0.546

CAVIN1 (UniProt Q6NZI2)
Sequence of UniProt Q6NZI2 (Q6NZI2 whole entry, looked up): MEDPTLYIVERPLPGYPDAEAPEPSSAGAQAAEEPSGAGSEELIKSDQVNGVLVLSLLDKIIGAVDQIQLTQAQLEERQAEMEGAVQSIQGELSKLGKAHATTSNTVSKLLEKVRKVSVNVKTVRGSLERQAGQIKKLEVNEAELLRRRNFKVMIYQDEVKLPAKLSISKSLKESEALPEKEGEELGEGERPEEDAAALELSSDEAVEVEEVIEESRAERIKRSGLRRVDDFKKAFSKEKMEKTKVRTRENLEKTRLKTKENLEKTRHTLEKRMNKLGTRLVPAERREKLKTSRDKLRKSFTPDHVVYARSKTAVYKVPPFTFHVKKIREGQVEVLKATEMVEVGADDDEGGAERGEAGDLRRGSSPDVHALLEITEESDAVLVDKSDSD
active: [15] -0.437
inactive: erlotinib -0.06 | [1] -0.085 | [2] -0.309 | [3] 0.121 | [4] -0.04 | [5] -0.002 | [6] 0.274 | [7] 0.07 | [8] 0.062 | [9] -0.137 | IRAK-1-4 Inhibitor I -0.064 | ibrutinib -0.002 | [10] 0.011 | ralimetinib 0.393 | [11] 0 | [12] -0.156 | [13] -0.011 | pinometostat 0.2 | [14] 0.06

CDK6 (UniProt Q00534)
Sequence of UniProt Q00534 (Q00534 whole entry, looked up): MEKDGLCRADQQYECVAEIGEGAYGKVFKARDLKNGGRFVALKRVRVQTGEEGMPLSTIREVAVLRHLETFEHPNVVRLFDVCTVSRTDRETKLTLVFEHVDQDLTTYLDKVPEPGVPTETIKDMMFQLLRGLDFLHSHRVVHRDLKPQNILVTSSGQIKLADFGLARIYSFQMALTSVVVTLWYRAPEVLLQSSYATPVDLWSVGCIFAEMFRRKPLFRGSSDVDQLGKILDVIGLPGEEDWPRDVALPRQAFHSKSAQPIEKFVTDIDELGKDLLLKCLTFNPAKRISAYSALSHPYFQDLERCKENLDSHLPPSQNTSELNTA
inactive: erlotinib -0.035 | [1] 0 | [2] -0.053 | [3] 0.02 | [4] 0.027 | [5] 0.018 | [6] -0.031 | [7] 0.04 | [8] 0.017 | [9] -0.034 | IRAK-1-4 Inhibitor I -0.014 | ibrutinib 0.031 | [10] 0.107 | ralimetinib 0.009 | [11] -0.009 | [12] -0.026 | [13] 0.086 | pinometostat 0.062 | [14] 0.02 | [15] -0.019

CDC42BPA isoform 6 (UniProt Q5VT25)
Sequence of UniProt Q5VT25 (Q5VT25 whole entry, looked up): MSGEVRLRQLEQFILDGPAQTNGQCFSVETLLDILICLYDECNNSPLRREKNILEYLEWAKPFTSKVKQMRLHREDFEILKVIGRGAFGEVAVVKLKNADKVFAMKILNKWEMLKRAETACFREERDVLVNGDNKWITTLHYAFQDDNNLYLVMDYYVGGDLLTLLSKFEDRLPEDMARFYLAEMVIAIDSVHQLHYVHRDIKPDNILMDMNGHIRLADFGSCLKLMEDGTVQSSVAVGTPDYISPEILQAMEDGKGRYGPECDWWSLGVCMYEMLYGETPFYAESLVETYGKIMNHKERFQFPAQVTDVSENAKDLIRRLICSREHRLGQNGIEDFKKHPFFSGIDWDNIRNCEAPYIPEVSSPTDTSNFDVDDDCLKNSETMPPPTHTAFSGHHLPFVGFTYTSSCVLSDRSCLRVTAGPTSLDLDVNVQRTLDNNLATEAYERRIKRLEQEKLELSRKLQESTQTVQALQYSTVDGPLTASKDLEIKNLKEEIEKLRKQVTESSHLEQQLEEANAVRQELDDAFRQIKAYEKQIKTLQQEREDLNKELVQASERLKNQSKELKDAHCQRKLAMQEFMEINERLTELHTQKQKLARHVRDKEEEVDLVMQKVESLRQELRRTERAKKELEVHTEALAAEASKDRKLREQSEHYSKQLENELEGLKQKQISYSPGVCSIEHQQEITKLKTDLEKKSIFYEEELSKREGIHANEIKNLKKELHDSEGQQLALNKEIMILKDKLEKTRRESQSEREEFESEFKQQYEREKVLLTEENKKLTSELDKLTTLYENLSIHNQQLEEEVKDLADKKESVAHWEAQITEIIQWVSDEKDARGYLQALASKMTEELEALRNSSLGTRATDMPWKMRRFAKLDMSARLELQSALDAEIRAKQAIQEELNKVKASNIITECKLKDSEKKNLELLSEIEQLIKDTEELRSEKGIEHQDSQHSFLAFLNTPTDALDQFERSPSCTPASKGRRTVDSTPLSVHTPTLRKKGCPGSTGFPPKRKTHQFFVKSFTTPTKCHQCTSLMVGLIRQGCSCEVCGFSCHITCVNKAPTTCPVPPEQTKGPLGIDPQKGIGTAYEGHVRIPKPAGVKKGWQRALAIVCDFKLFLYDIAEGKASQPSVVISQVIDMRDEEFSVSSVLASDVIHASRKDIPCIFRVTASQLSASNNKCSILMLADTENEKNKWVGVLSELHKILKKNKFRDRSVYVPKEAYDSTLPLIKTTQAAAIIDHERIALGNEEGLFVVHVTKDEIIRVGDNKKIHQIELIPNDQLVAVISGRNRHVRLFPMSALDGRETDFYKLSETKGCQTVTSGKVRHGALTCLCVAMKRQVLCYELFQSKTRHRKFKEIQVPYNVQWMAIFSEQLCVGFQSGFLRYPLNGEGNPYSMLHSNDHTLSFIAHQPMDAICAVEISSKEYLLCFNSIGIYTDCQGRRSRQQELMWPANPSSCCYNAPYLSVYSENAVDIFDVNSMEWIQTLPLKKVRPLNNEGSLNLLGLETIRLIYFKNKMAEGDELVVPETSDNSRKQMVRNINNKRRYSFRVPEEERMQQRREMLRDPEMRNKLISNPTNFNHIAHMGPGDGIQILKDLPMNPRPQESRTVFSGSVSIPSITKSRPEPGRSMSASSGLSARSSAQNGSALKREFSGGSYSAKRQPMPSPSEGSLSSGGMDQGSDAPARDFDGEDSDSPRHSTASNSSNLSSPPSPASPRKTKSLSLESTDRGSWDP
active: [10] -1.07
inactive: erlotinib -0.081 | [1] 0.115 | [2] -0.022 | [3] 0.008 | [4] -0.337 | [5] -0.011 | [6] 0.03 | [7] 0.073 | [8] -0.03 | [9] -0.396 | IRAK-1-4 Inhibitor I -0.025 | ibrutinib -0.09 | ralimetinib 0.094 | [11] -0.02 | [12] -0.193 | [13] 0.043 | pinometostat 0.029 | [14] -0.192 | [15] 0.132

COQ7 (UniProt Q99807)
Sequence of UniProt Q99807 (Q99807 whole entry, looked up): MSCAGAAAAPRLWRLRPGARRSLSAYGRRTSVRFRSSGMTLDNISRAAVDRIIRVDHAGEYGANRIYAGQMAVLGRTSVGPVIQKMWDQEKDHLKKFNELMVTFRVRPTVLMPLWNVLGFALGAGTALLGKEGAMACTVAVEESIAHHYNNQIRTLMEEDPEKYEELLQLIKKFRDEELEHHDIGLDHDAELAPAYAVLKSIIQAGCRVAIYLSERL
inactive: erlotinib 0.082 | [1] -0.014 | [2] 0.075 | [3] 0.023 | [4] -0.005 | [5] 0.068 | [6] -0.024 | [7] -0.009 | [8] 0.02 | [9] 0.052 | IRAK-1-4 Inhibitor I 0.08 | ibrutinib 0.021 | [10] -0.064 | ralimetinib -0.03 | [11] 0.01 | [12] -0.034 | [13] 0 | pinometostat -0.016 | [14] -0.018 | [15] -0.035

CSNK2A1 (UniProt P68400)
inactive: erlotinib -0.03 | [1] -0.011 | [2] 0.006 | [3] 0.024 | [4] 0.139 | [6] -0.041 | [7] 0.094 | [8] -0.003 | [9] -0.013 | IRAK-1-4 Inhibitor I 0.022 | ibrutinib 0.029 | ralimetinib -0.082 | [11] 0.006 | [12] -0.064 | [13] -0.021 | pinometostat 0.103 | [14] 0.004 | [15] 0.159
active: [5] 0.296 | [10] 0.245

CPQ (UniProt Q9Y646)
Sequence of UniProt Q9Y646 (Q9Y646 whole entry, looked up): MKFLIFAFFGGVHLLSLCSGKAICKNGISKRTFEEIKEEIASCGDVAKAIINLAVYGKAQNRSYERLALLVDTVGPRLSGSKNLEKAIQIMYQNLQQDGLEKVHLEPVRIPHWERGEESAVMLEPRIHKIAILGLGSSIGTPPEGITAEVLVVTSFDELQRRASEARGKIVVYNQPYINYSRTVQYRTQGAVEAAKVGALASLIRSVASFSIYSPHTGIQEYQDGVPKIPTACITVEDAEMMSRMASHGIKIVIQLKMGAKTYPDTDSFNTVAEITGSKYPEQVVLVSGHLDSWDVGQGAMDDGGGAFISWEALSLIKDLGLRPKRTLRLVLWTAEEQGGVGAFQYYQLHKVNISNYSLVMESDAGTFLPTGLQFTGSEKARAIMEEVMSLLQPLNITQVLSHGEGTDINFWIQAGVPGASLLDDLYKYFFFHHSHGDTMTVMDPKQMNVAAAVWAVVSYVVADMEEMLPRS
inactive: erlotinib 0.013 | [1] 0.002 | [2] 0.051 | [3] 0 | [4] 0.05 | [5] 0.004 | [6] 0.07 | [7] 0 | [8] -0.027 | [9] 0.125 | IRAK-1-4 Inhibitor I 0.095 | ibrutinib 0.01 | [10] -0.034 | ralimetinib -0.011 | [11] 0.003 | [12] 0.049 | [13] -0.032 | pinometostat 0.007 | [14] 0.023 | [15] 0.006

CHD4 isoform 2 (UniProt Q14839)
active: [12] -0.313
inactive: erlotinib 0.042 | [1] 0.103 | [2] -0.011 | [3] -0.007 | [4] 0.029 | [5] 0.034 | [6] 0.044 | [7] -0.08 | [8] -0.047 | [9] -0.1 | IRAK-1-4 Inhibitor I -0.198 | ibrutinib -0.106 | [10] -0.215 | ralimetinib 0.112 | [11] -0.067 | [13] 0.045 | pinometostat 0.07 | [14] 0.013 | [15] -0.057

CIZ1 (UniProt Q9ULV3)
Sequence of UniProt Q9ULV3 (Q9ULV3 whole entry, looked up): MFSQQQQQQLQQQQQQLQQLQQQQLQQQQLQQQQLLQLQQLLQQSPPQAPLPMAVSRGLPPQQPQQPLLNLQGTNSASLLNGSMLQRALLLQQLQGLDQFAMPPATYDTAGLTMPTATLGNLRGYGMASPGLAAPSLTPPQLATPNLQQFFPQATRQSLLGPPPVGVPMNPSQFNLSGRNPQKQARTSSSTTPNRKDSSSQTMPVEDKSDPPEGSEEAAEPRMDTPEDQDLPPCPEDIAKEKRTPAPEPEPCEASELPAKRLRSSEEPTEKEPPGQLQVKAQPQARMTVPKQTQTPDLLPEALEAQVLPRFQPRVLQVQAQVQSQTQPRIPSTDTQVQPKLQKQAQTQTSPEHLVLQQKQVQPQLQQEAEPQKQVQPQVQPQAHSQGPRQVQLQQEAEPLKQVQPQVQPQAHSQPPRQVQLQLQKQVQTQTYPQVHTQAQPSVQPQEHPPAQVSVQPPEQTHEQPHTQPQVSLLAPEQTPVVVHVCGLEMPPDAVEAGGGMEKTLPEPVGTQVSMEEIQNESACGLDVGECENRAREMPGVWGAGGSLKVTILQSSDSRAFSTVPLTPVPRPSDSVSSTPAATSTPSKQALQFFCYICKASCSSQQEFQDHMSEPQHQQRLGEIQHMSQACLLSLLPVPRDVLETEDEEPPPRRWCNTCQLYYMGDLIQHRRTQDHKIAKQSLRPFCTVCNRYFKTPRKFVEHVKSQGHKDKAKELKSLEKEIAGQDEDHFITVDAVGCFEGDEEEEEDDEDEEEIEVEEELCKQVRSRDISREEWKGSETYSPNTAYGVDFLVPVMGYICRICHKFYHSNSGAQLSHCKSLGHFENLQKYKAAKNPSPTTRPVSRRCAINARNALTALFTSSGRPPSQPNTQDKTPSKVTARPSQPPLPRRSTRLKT
inactive: erlotinib 0.002 | [1] 0.024 | [2] 0.032 | [3] 0.069 | [4] 0.009 | [5] 0.083 | [6] -0.092 | [7] -0.085 | [8] 0.034 | [9] -0.016 | IRAK-1-4 Inhibitor I 0.013 | ibrutinib -0.03 | [10] -0.044 | ralimetinib 0.056 | [11] -0.056 | [12] 0.035 | [13] 0.053 | pinometostat -0.02 | [14] -0.02
active: [15] -0.248

COA6 isoform 2 (UniProt Q5JTJ3)
Sequence of UniProt Q5JTJ3 (Q5JTJ3 whole entry, looked up): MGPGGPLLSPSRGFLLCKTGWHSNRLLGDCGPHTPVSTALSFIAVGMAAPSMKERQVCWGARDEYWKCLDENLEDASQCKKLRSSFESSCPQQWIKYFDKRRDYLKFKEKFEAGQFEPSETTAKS
inactive: erlotinib 0.012 | [1] 0.022 | [2] 0.045 | [3] 0.007 | [4] 0.023 | [5] 0.062 | [6] -0.053 | [7] -0.108 | [8] 0.047 | [9] 0.02 | IRAK-1-4 Inhibitor I 0.043 | ibrutinib 0.036 | [10] 0.019 | ralimetinib -0.071 | [11] 0.045 | [12] 0.059 | [13] -0.026 | pinometostat -0.04 | [14] 0.016 | [15] -0.004

CHST10 (UniProt O43529)
active: [12] -0.435
inactive: erlotinib 0.013 | [1] -0.168 | [2] -0.144 | [3] -0.058 | [4] -0.111 | [5] 0.03 | [6] 0.067 | [7] 0.101 | [8] 0.008 | [9] 0.06 | IRAK-1-4 Inhibitor I 0.056 | ibrutinib -0.062 | [10] -0.135 | ralimetinib 0.059 | [11] 0.042 | [13] -0.003 | pinometostat 0.082 | [14] 0.025 | [15] 0.036

COPS3 (UniProt Q9UNS2)
inactive: erlotinib -0.019 | [1] 0.035 | [2] 0.091 | [3] 0.016 | [4] 0.055 | [5] 0.01 | [6] -0.009 | [7] 0.007 | [8] 0.014 | [9] 0.014 | IRAK-1-4 Inhibitor I 0.029 | ibrutinib 0.011 | [10] -0.023 | ralimetinib -0.096 | [11] -0.014 | [12] 0.028 | [13] -0.065 | pinometostat -0.046 | [14] -0.007 | [15] -0.003

CES2 isoform 4 (UniProt O00748)
inactive: erlotinib -0.05 | [1] -0.16 | [2] -0.264 | [3] -0.008 | [4] -0.06 | [5] -0.011 | [6] 0.139 | [7] 0.083 | [8] 0.061 | [9] -0.087 | IRAK-1-4 Inhibitor I -0.005 | ibrutinib 0.077 | [10] 0.038 | ralimetinib 0.006 | [11] 0.012 | [12] 0.045 | [13] 0.06 | pinometostat -0.02 | [14] -0.128 | [15] 0
